Source: PubChem
An excerpt weighted towards active compounds, which were near 2.9% of everything screened.
Vif inh: HIV Vif inhibition; HEK293T cells, Vif self-association by quenched fluorescence, imaging, 24 h; inhibition, % at 7.49 µM; hit rate 0.35% among 340,000; in the data active = inhibition above about 50%, passing the limit was not always enough; inconclusive = no clear call, values can overlap the other calls; inactive = below about 31%
PvdQ acylase: blocks Pseudomonas aeruginosa PvdQ acylase activity. purified PvdQ acylase, fluorescence plate reader. inhibition, % at 10 µM. hit rate 0.063% among 340,000. AID 488965; in the data active = inhibition above about 30%, passing the limit was not always enough; inconclusive = no clear call, values can overlap the other calls;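 also: 0% = vehicle neutral wells and 100% = reference inhibitor wells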
MITF TRPM1 HTS: activators of MITF-driven TRPM1 promoter activity in SK-MEL-5 cells; activation, % at 12.5 µM; hit rate 0.75% among 300,000; SK-MEL-5 TRPM1-promoter luciferase, 24 h; % of positive control, neutral wells = 0;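 active = mean activation of at least 80% with every replicate also reaching 80%; inconclusive = mean reaches 80% but some replicate falls short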;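 also: 0% = neutral control wells and 100% = parthenolide positive control wells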
Wnt bcat act: activates Wnt/beta-catenin signaling in a reporter cell assay. activator, plate reader. activation, % at 9.35 µM. hit rate 1.2% among 300,000. AID 743398; in the data active = activation above about 30%, passing the limit was not always enough; inconclusive = no clear call, values can overlap the other calls;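 also: 0% = neutral control wells and 100% = positive control wells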
esBAF inh: SWI/SNF esBAF complex inhibition | hit rate 2% among 350,000 | mouse ES cells, Bmi1-luciferase knock-in reporter, 24 h; 100% = twice the neutral-well signal | reporter increase, % at 12.5 µM; in the data active = activation above about 40%; inconclusive = no clear call, values can overlap the other calls;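 also: 0% = median of the plate's neutral control wells and 100% = double that signal; a rise in the Bmi1 reporter signal indicates esBAF inhibition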
N-glyco inh: blocks N-linked glycosylation in D54 reporter cells; reporter increase, % at 12.5 µM; D54 ERlucT glycosylation luciferase reporter, 24 h; percent of 100 nM tunicamycin response; hit rate 0.23% among 360,000;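 active = mean luciferase reporter signal, scaled so untreated is 0 and the glycosylation-blocking control 100, at or above a set limit in every replicate; inconclusive = mean reaches the limit but not every replicate does; inactive = mean below the limit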;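 also: luciferase carries N-glycosylation sites so blocking glycosylation raises the light; 0% = median of neutral control wells and 100% = median of 100 nM tunicamycin wells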
* = called active by the depositor; ? = inconclusive; . = not tested or not shown; + = active, no number.

SMILES	Vif inh	PvdQ acylase	MITF TRPM1 HTS	Wnt bcat act	esBAF inh	N-glyco inh
CC(=O)Oc1ccc2cc(-c3nc4ccccc4n3C)c(=O)oc2c1	0.7	6.4	26.1	.	38.7	-0.1
O=C(NCC[C@@H]1CC[C@H](NC(=O)C2CCCC2)[C@@H](CO)O1)c1cc(Cl)cc(Cl)c1	.	.	.	.	9.2	.
C[C@@H]1CN([C@@H](C)CO)S(=O)(=O)c2ccc(-c3ccncc3)cc2O[C@H]1CN(C)C(=O)c1cccc(F)c1	.	.	.	.	4.4	.
COc1ccc(NC(=O)N(C)C[C@@H]2Oc3ccc(NS(=O)(=O)c4c(C)noc4C)cc3C(=O)N([C@H](C)CO)C[C@@H]2C)cc1	.	.	.	.	2.5	.
C[C@@H](NC(=O)C[C@H]1CC[C@@H](NC(=O)c2cccnc2)[C@@H](CO)O1)c1ccccc1	.	.	.	.	-6.8	.
COc1cccc(NC(=O)N2C[C@@H](O)COC[C@@H]3O[C@H](CC(=O)NCc4ccccc4F)CC[C@H]32)c1	.	.	.	.	0.0	.
COc1cccc(S(=O)(=O)Nc2ccc3c(c2)C(=O)N(C)[C@@H]2CC[C@H](CC(=O)O)O[C@@H]2CO3)c1	.	.	.	.	5.9	.
Cc1cccc(NC(=O)c2ccc(S(=O)(=O)N(C)C)cc2)n1	-6.8	3.5	11.0	.	49.4*	-1.8
CCOc1ccc2cc(C(=O)c3ccccc3)c(=O)oc2c1	-3.4	-13.8	33.5	-0.3	.	0.0
Fc1ccc2nc(C3CCN(Cc4nc(CC5CC5)no4)CC3)[nH]c2c1	-3.7	-14.7	-6.2	-1.8	.	1.5
CC=Cc1ccc2n(c1=O)C[C@H]1[C@H](CO)[C@@H](C(=O)Nc3ccc(-c4ccccc4)cc3)N(C(=O)CC)[C@@H]21 (mixture of isomers)	.	.	.	.	0.4	.
CCc1nnc2n1N=C(c1ccc([N+](=O)[O-])cc1)CS2	-5.1	-3.6	.	-3.4	.	0.7
CCN(CC)c1cc(C)c(C#N)c2nc3ccccc3n12	-0.1	-10.1	-2.5	36.4*	-4.6	0.4
COc1ccccc1OCCC(=O)Nc1ccc2c(c1)OCO2	-1.7	-2.0	12.2	-2.0	17.7	0.8
CCOC(=O)C(C)N1C(=O)S/C(=C/c2cc(C)n(-c3ccccn3)c2C)C1=O (stereo not given)	.	-7.4	33.6	47.1*	21.0	-5.2
O=C(Nc1ccc(F)cc1)Nc1ccc2c(c1)[C@@H]1C[C@H](CC(=O)N3CCOCC3)O[C@H](CO)[C@@H]1O2	.	.	.	.	2.3	.
COc1ccc(C(=O)Nc2cccc3c2CCCC3)cc1	9.3	-17.6	.	2.7	47.8*	18.0
Cc1ccc(C(=O)OCC(=O)N2CCc3ccccc32)cc1	-17.7	-6.9	108.0*	23.0	?	0.7
Cn1cc(/C=N/n2cnc3scc(-c4ccc(Cl)cc4)c3c2=O)c2ccccc21	54.1*	-7.9	-29.4	-12.7	-6.5	23.2
C[C@@H]1CN([C@@H](C)CO)C(=O)c2cc(NC(=O)Nc3ccc(F)cc3)ccc2O[C@@H](C)CCCCO[C@H]1CN(C)Cc1ccncc1	.	.	.	.	0.8	.
NC(=O)c1ccccc1NC(=O)c1ccc2c(c1)OCO2	-3.8	-16.6	.	42.2*	37.7	-1.6
CCN1CCN(c2cc3c(nn2)Oc2ccccc2N3C)CC1	2.9	-17.9	82.2*	.	.	-1.9
COc1ccc(-c2nnc3c4ccccc4c(C)nn23)cc1	1.6	-7.3	17.9	47.3*	72.0*	-2.7
O=C(CNC(=O)c1ccncc1)N/N=C/c1ccccn1	58.7*	9.7	1.9	2.8	.	-3.4
COc1ccc(C(O)c2nc(-c3cccc(CO)c3)cs2)cc1 (stereo not given)	5.1	.	.	0.3	4.8	2.5
SMILES	Vif inh	PvdQ acylase	MITF TRPM1 HTS	Wnt bcat act	esBAF inh	N-glyco inh
CN=C1S/C(=C\c2ccc(O)c(OC)c2)C(=O)N1C	-3.1	.	.	51.8*	.	-1.1
Cc1occc1C(=O)N/N=C/c1c[nH]c2ccccc12	1.4	-11.1	56.2	1.4	50.0*	-1.1
CCOc1cccc2cc(-c3csc(NC(=O)CCC(=O)N4CCC(C)CC4)n3)c(=O)oc12	7.5	3.5	-33.6	.	7.1	2.6
COc1cc(Cl)c(C)cc1NC(=O)c1ccc2c(c1)OCO2	19.1	-1.0	.	1.5	46.1*	1.2
O=C(C[C@@H]1C=C[C@@H](NC(=O)CC2CC2)[C@H](CO)O1)NCC(F)(F)F	.	.	.	.	4.0	.
O=C(Cc1cccnc1)N[C@@H]1CC[C@@H](CCn2cc(-c3ccccc3F)nn2)O[C@@H]1CO	.	.	.	.	-1.1	.
CN(C)C(=O)c1ccc(-c2ccc([C@H]3[C@H](CO)N4CCCCN(CC5CC5)C[C@@H]34)cc2)cc1	.	.	.	.	4.0	.
COc1ccc(C)cc1NC(=O)CSc1nnnn1Cc1ccccc1	-11.9	11.0	-4.7	43.7*	.	-3.0
O=C(Nc1ccc(OC(F)(F)F)cc1)c1n[nH]c(Cn2cncn2)n1	-4.7	-10.9	.	81.1*	6.7	2.2
COc1ccc(S(=O)(=O)N2CCCCN3[C@@H](CO)[C@H](c4ccc(C5=CCCC5)cc4)[C@@H]3C2)cc1	.	.	.	.	-4.5	.
O=C(C[C@@H]1C[C@H]2c3cc(NC(=O)c4ccc5c(c4)OCO5)ccc3O[C@H]2[C@H](CO)O1)NCc1ccc(Oc2ccccc2)cc1	.	.	.	.	8.1	.
C[C@@H]1CCCCO[C@@H](CN(C)S(=O)(=O)c2cn(C)cn2)[C@@H](C)CN([C@@H](C)CO)C(=O)c2cc(NS(=O)(=O)c3ccc(Cl)cc3)ccc2O1	.	.	.	.	1.8	.
Cc1nn(Cc2c(Cl)cccc2Cl)c(C)c1NC(=O)c1cnn2c(C(F)F)cc(-c3ccccc3)nc12	104.0*	-14.8	-9.5	-4.9	1.3	0.5
C/C=C/c1ccc2c(c1)O[C@H](CN(C)C(=O)Nc1ccccc1)[C@H](C)CN([C@H](C)CO)S2(=O)=O	.	.	.	.	-0.5	.
Cc1cc(OCC(C)C)ccc1/C(O)=C1/C(=O)C(=O)N(Cc2cccnc2)C1c1ccncc1 (stereo not given)	53.9*	-8.4	-4.6	.	-5.9	0.4
COc1ccc(C(=O)NC(=S)Nc2nc(C)cc(C)n2)cc1Br	3.6	.	.	41.8*	.	-1.9
NS(=O)(=O)c1ccc(CCNC(=O)c2ccccc2Cc2ccccc2)cc1	2.1	-8.9	-5.8	30.8*	1.4	0.2
COC(=O)c1ccc2c(=O)n(Cc3ccco3)c(SCC(=O)Nc3ccccc3Cl)nc2c1	1.4	-12.9	.	1.8	6.0	-5.4
COc1ccc(C2CC3(O)NC(=O)C(C#N)(C3C)C2(C#N)C#N)cc1 (stereo not given)	65.8*	.	.	1.0	-2.6	1.4
CCCCCCCCCCCCCCCC[n+]1ccc(/C=N/O)cc1	-4.2	-67.8	-76.2	-9.5	.	87.1*
N#Cc1cc2ccccc2nc1N	-8.5	4.6	-10.4	-0.2	.	4.8
CC(C)NC(=O)c1cc2c(=O)n3ccccc3nc2s1	0.5	-2.7	-11.0	3.6	4.8	1.1
COc1ccc(NC(=O)c2cccc(OS(=O)(=O)N(C)C)c2)cc1	-8.2	-12.5	49.1	54.7*	26.4	-8.0
Cc1ccc2nc(N3C(=O)C(O)=C(C(=O)c4cc5ccccc5o4)C3c3cccs3)sc2c1 (stereo not given)	11.8	-4.8	6.2	.	44.5*	-0.8
C[C@H]1CN([C@@H](C)CO)C(=O)c2cccc(NC(=O)C3CCOCC3)c2O[C@@H]1CN(C)S(=O)(=O)c1ccccc1	.	.	.	.	-1.1	.
C(=C\c1ccccn1)/c1ccncc1	6.9	-6.5	24.9	3.6	31.5	1.5
COc1ccc(NC(=O)Nc2ccc3c(c2)[C@H]2C[C@@H](CC(=O)N(C)C)O[C@@H](CO)[C@H]2O3)cc1	.	.	.	.	-1.7	.
CCOc1ccc(Nc2cc(C)c3ccccc3n2)cc1	-6.6	-11.4	?	12.5	46.4*	-1.5
